In ChEMBL document CHEMBL4513143, “CO-ADD screening of University of Natural Resources and Life (Austria) compounds”:
Results with a measured potency or affinity are listed apart.

How the values were obtained:
Staphylococcus aureus = conditions: Concentration 32 ug.mL-1; ASSAY_TEST Inhibition of Bacterial Growth; detection method Absorption (OD600); MEDIA CAMHB; plate type 384well; NBS; CORNING #3640; time 18 hr
Escherichia coli = conditions: Concentration 32 ug.mL-1; ASSAY_TEST Inhibition of Bacterial Growth; detection method Absorption (OD600); MEDIA CAMHB; plate type 384well; NBS; CORNING #3640; time 18 hr

[N-]=[N+]=NC[C@H]1OC(O)[C@@H](O)[C@@H]1O (some centres not stated)
Inhibition (Staphylococcus aureus): 29.31%
Inhibition (Escherichia coli): 18.39%
